Values joined by “and” are separate entries in the source; they are usually repeats but may differ in a detail not shown here. Equal entries are not always repeated. Inconclusive results are not listed. Active and inactive are the calls of the source. Unless noted, calls come from the whole dose curve; as a rule, active = well fitted curve in the direction sought with a large enough effect; inconclusive = small, poorly fitted or top-dose-only effect, or another doubt; inactive = no such curve, though single readings can be large; an effect the other way counts as inactive or inconclusive.
Assays:
[1] = Primary qHTS for small molecule stabilizers of the endoplasmic reticulum resident proteome: Secreted ER Calcium Modulated Protein (SERCaMP) assay (AID 1508630); conditions: SH-SY5Y GLuc-SERCaMP (Gaussia luciferase released on ER calcium loss) secretion, thapsigargin, luminescence; series mostly up to 38.4 µM; note: % is set by controls: 0 for no effect and ±100 for the full control effect
In short: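 The SH-SY5Y reporter protocol was run at 3 concentrations up to 38.3 uM (primary) or 11 concentrations (follow-up): 16 h compound, 100 nM thapsigargin for 4 h, then extracellular luciferase luminescence.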

[2] = molecular target: Cytochrome P450 2C9 (Homo sapiens) (UniProt P11712); test: Cytochrome P450 family 2 subfamily C member 9 (CYP2C9) small molecule antagonists: luciferase biochemical (cell-free) qHTS assay (AID 1645842; active = well fitted curve in the direction sought with a large enough effect in the repeat runs; an effect the other way counts as inactive or inconclusive; note: nearly all actives have a fitted effect of over 55% in size; note: potency is the fitted concentration of half-maximal effect; for activity change, negative = inhibition: % is set by controls: 0 for no effect and ±100 for the full control effect); conditions: P450-Glo CYP2C9 enzyme assay, luciferin luminescence; series mostly up to 57.4 µM
In short: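 P450-Glo CYP2C9 system: proluciferin substrate with enzyme in mix containing 0.4% BSA, 10 min at room temperature, then NADPH regeneration solution added and incubated 1 h at 37C. Detection reagent stopped reaction; luminescence read after 20 min as RLU.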

[3] = Primary qHTS for inhibitors of nuclear receptor binding SET domain protein 2 (NSD2) in an isogenic RCH-ACV NSD2 p.E1099K mutant (9B) (AID 1645876); conditions: RCH-ACV NSD2 E1099K (9B) viability, CellTiter-Glo, 72 h; series mostly up to 44.9 µM; note: nearly all actives have a fitted effect of over 70% in size; note: potency is the fitted concentration of half-maximal effect
[4] = Primary qHTS for inhibitors of nuclear receptor binding SET domain protein 2 (NSD2) in an RCH-ACV wild type WT cells (2C) (AID 1645877); conditions: RCH-ACV (leukaemia line) NSD2 WT (2C) viability, CellTiter-Glo, 72 h; series mostly up to 44.9 µM; note: nearly all actives have a fitted effect of over 70% in size; note: potency is the fitted concentration of half-maximal effect
[5] = molecular target: Cytochrome P450 2D6 (Homo sapiens) (UniProt P10635); test: Cytochrome P450 family 2 subfamily D member 6 (CYP2D6) small molecule antagonists: luciferase biochemical (cell-free) qHTS assay (AID 1645840; active = well fitted curve in the direction sought with a large enough effect in the repeat runs; an effect the other way counts as inactive or inconclusive; note: nearly all actives have a fitted effect of over 55% in size; note: potency is the fitted concentration of half-maximal effect; for activity change, negative = inhibition: % is set by controls: 0 for no effect and ±100 for the full control effect); conditions: P450-Glo CYP2D6 enzyme, luciferin luminescence, 1 h; series mostly up to 57.4 µM
In short: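 P450-Glo CYP2D6 system: proluciferin substrate converted by enzyme to luciferin, read by luminescence proportional to activity. Enzyme-substrate mix with compound 10 min at room temperature, then NADPH regeneration 1 h before detection reagent.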

[6] = molecular target: Catechol O-methyltransferase (Homo sapiens) (UniProt P21964); test: Confirmatory Screen for Target Class Profiling of Small Molecule Inhibitors of Methyltransferases (AID 1745852; calls by dose curve; note: potency is the fitted concentration of half-maximal effect; for activity change, negative = inhibition: % is set by controls: 0 for no effect and ±100 for the full control effect); conditions: MTase-Glo luminescence, SAH detection, recombinant enzyme; measured here: COMT max response; stronger effect = lower value
[7] = molecular target: Guanidinoacetate N-methyltransferase (Homo sapiens) (UniProt Q14353); test: as above; conditions: MTase-Glo luminescence, SAH detection, recombinant enzyme
[8] = molecular target: N-terminal Xaa-Pro-Lys N-methyltransferase 1 (Homo sapiens) (UniProt Q9BV86); test: Confirmatory qHTS for Inhibitors of N-terminal methyltransferase 1 (NTMT1): MTaseGlo Assay (AID 1645874); conditions: NTMT1 enzyme, MTase-Glo SAH luminescence; series mostly up to 100 µM;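 note: luminescence from SAH made as NTMT1 methylates SPKRIA peptide using SAM; 0% = DMSO control and -100% = no-enzyme control; nearly all actives have a fitted effect of over 65% in size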
In short: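 SPKRIA peptide at 1 uM was methylated by 125 nM NTMT1 using 100 uM SAM over 30 min at room temperature, following a 15 min compound preincubation. Product SAH was detected luminescently.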

[9] = activity change, negative = inhibition: at 57.3 µM (top of the series) unless noted

Sequence of Cytochrome P450 2C9 (Homo sapiens) (P11712 whole entry, looked up): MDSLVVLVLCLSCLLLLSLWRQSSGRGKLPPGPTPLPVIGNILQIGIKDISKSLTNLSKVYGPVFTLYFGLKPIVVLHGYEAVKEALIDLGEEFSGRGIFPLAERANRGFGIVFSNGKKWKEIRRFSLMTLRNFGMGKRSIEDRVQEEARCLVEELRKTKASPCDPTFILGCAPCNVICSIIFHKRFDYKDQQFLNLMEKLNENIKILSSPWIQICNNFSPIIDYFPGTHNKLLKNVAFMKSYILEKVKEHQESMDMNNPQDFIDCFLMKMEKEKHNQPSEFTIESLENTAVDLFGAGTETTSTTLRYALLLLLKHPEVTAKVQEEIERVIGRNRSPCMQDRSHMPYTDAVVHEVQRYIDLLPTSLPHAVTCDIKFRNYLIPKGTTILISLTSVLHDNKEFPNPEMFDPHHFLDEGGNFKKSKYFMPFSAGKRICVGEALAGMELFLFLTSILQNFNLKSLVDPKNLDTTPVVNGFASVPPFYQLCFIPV
Sequence of Catechol O-methyltransferase (Homo sapiens) (P21964 whole entry, looked up): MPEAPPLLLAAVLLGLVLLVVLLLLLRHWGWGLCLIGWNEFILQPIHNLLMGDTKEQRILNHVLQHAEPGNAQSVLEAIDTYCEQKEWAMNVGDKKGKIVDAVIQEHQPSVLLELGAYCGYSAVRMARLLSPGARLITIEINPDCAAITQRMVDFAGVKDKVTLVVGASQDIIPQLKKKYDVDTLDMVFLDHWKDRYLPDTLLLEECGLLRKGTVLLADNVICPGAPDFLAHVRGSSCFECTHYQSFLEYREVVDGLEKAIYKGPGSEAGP
Sequence of Cytochrome P450 2D6 (Homo sapiens) (P10635 whole entry, looked up): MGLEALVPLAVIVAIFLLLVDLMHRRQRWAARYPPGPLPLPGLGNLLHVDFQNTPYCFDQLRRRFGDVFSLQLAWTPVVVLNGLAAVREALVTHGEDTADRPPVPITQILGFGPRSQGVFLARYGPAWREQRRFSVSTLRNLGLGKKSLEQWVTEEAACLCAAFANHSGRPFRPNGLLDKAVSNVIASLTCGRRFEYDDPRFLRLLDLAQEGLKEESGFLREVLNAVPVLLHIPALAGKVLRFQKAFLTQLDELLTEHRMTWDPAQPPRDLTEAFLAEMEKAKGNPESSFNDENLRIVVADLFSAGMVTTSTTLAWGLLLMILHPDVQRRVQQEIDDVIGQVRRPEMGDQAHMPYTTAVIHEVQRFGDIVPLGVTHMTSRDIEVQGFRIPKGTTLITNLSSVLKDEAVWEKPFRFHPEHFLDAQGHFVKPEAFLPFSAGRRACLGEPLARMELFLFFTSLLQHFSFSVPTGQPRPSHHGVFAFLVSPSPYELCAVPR
Sequence of N-terminal Xaa-Pro-Lys N-methyltransferase 1 (Homo sapiens) (Q9BV86 whole entry, looked up): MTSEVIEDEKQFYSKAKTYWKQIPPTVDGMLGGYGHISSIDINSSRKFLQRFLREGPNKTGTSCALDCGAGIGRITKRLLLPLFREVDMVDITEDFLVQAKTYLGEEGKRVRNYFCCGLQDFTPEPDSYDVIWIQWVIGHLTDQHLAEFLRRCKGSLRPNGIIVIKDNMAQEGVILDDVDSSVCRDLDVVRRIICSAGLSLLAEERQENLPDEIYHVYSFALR

SMILES: Cc1cc(Nc2ncnc3ccc(-c4ccc(CNCCS(C)(=O)=O)o4)cc23)ccc1Oc1ccn2ncnc2c1
- Potency [1]: inactive
- Potency [2]: 12 µM (active)
- Potency [3]: 16.3 µM (active) and 16.6 µM (active)
- Potency [4]: 10.3 µM (active) and 14.8 µM (active)

SMILES: NC(=O)c1cccc2cn(-c3ccc([C@@H]4CCCNC4)cc3)nc12
- Potency [1]: inactive
- Potency [2]: inactive
- Potency [3]: 4.59 µM (active) and 2.63 µM (active)

SMILES: Nc1nccc(Oc2ccc(NC(=O)c3c[nH]cc(-c4ccc(F)cc4)c3=O)cc2F)c1Cl
- Potency [1]: inactive
- Potency [5]: 3.38 µM (active)
- Potency [2]: 8.49 µM (active)
- Potency [3]: 11.8 µM (active)
- Potency [4]: 10.5 µM (active)
- activity [6]: -3.16%
- activity change, negative = inhibition [7, 9]: -6.18%

SMILES: CC(C)(O)c1cc2nc(-c3cnc(N)nc3)nc(N3CCOCC3)c2s1
- Potency [1]: inactive
- Potency [5]: inactive
- Potency [3]: 0.372 µM (active)
- Potency [4]: 0.372 µM (active)

SMILES: CC(C)Nc1cc(C(F)(F)F)cc2nc(NC(=O)c3cccnc3)nn12
- Potency [1]: inactive
- Potency [5]: inactive
- Potency [3]: inactive
- Potency [4]: inactive

SMILES: CC1(C)CC(=O)c2c(C(F)(F)F)nn(-c3ccc(C(N)=O)c(NC4CCC(OC(=O)CN)CC4)c3)c2C1 (stereo not given)
- Potency [1]: inactive
- Potency [5]: 15.1 µM (active)
- Potency [2]: 2.68 µM (active)
- Potency [3]: 103 nM (active) and 74.2 nM (active)
- Potency [4]: 81.7 nM (active) and 118 nM (active)
- activity [6]: -2.7%
- activity change, negative = inhibition [7, 9]: 0%

SMILES: Cc1cc(N2CCOCC2)cc2[nH]c(-c3c(NC[C@@H](O)c4cccc(Cl)c4)cc[nH]c3=O)nc12
- Potency [1]: inactive
- Potency [8]: inactive
- Potency [3]: 1.66 µM (active)
- Potency [4]: 2.35 µM (active)

SMILES: COc1cccc(Nc2c(C(N)=O)cnc3c(C)cc(S(=O)(=O)c4cccc(C(=O)N(C)C)c4)cc23)c1
- Potency [1]: inactive
- Potency [2]: 0.849 µM (active)

SMILES: Nc1ncnc2c1c(-c1cccc(OCc3ccccc3)c1)cn2C1CC(CN2CCCC2)C1 (stereo not given)
- Potency [1]: inactive
- Potency [5]: 12 µM (active)
- Potency [2]: 16.9 µM (active)
- Potency [3]: 11.8 µM (active)
- Potency [4]: 10.5 µM (active)
- activity [6]: -58.1%
- Potency [7, 9]: 27.1 µM (active)

SMILES: CC1COC2(CCN(c3nc(=O)c4cc(C(F)(F)F)cc([N+](=O)[O-])c4s3)CC2)O1 (stereo not given)
- Potency [1]: inactive
- Potency [2]: inactive
- Potency [3]: inactive
- Potency [4]: inactive

SMILES: CCn1cc(-c2ccnc3[nH]c(-c4cccc(CN(C)C)c4)cc23)c(-c2ccc(NC(=O)N(C)C)cc2)n1
- Potency [1]: inactive
- Potency [5]: 19 µM (active)
- Potency [2]: 21.3 µM (active)
- Potency [3]: 112 nM (active) and 1.86 µM (active)
- Potency [4]: 36.6 nM (active) and 37.2 nM (active)
- activity [6]: -5.39% and -8.37%
- activity change, negative = inhibition ([7]; at 29.8 µM (top of the series)): 2.9%
- activity change, negative = inhibition ([7]; at 57.3 µM (top of the series)): -1.45%

SMILES: COc1cc2c(Oc3ccc(NC(=O)C4(C(=O)Nc5ccc(F)cc5)CC4)cc3F)ccnc2cc1OCCCN1CCOCC1
- Potency [1]: inactive
- Potency [2]: 3.01 µM (active)
- Potency [3]: 515 nM (active) and 1.32 µM (active)

SMILES: C[C@@]12O[C@@H](C[C@]1(O)CO)n1c3ccccc3c3c4c(c5c6ccccc6n2c5c31)CNC4=O
- Potency [1]: inactive
- Potency [3]: 0.0661 µM (active)
- Potency [4]: 0.0661 µM (active)

— PubChem BioAssay (NCATS)
